Laboratory results taken from the supplement of paper PMC7801607.

These molecules were tested on Plasmodium falciparum NF54 stage IV/V gametocytes (assay: % inhibition of gametocyte viability (luciferase reporter); higher = more inhibition). Settings: 1 µM; 48 h.
How it was run: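 Percent inhibition was normalised to controls from a single run. Stage IV/V gametocytes of the NF54-Pfs16-GFP-Luc line, at 2% gametocytaemia and 2% haematocrit, were exposed to compound at 1 or 5 µM for 48 h at 37 °C under stationary, hypoxic conditions. Luminescence was then read from 30 µL lysate mixed with 30 µL Promega luciferin substrate on a GloMax-Multi+ reader with 10 s integration.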

SMILES | % inhibition of gametocyte viability [%]
C[C@@H](c1nc(-c2ccc(C#N)cc2)cs1)[C@](O)(Cn1cncn1)c1ccc(F)cc1F | < 0
O=C(Nc1ccccc1)N(Cc1cc(Br)ccc1O)c1ccc(F)cc1 | < 0
O=C(NC1CCCc2c1[nH]c1ccc(Cl)cc21)c1ccccn1 (stereo not drawn) | < 0
O=C(CSc1nnc(Br)n1-c1ccc(C2CC2)c2ccccc12)Nc1ccc(C(=O)O)cc1Cl | < 0
O=C(NN1C(=O)[C@@H]2C3C=CC([C@H]4C[C@@H]34)[C@@H]2C1=O)c1ccc(C(F)(F)F)cc1 | < 0
CO[C@@]1(NC(=O)Cc2cccs2)C(=O)N2C(C(=O)O)=C(COC(N)=O)CS[C@@H]21 | < 0
c1ccc(-c2nnc3c4ccccc4c(N4CCNCC4)nn23)cc1 | < 0
O=C(O)c1ccccc1Sc1ncnc2sc3c(c12)CCC3 | < 0
CCNC(=O)Nc1cc2c(-c3ccnc(C)c3)ccc(CNC(=O)OC)c2cn1 | < 0
COc1c(F)c(F)cc2c(=O)c(C(=O)O)cn(C3CC3)c12 | < 0
COC1CC2CCC(C)C(O)(O2)C(=O)C(=O)N2CCCCC2C(=O)OC(C(C)CC2CCC(OCCO)C(OC)C2)CC(=O)C(C)/C=C(\C)C(O)C(OC)C(=O)C(C)CC(C)/C=C/C=C/C=C/1C (stereo not drawn) | 15
O=C(Nc1nnc(-c2ccccc2)o1)c1ccc(F)cc1 | < 0
O=C(O)C(Cc1c[nH]c2ccccc12)N1C(=O)c2ccccc2C1=O (stereo not drawn) | 13
O=C(NCc1ncc(C(F)(F)F)cc1Cl)c1c(Cl)cccc1Cl | < 0
CC(C)(C)NC(=O)[C@@H]1C[C@@H]2CCCC[C@@H]2CN1C[C@@H](O)[C@H](Cc1ccccc1)NC(=O)[C@H](CC(N)=O)NC(=O)c1ccc2ccccc2n1 | < 0
N#Cc1cc([N+](=O)[O-])ccc1Oc1ccccc1Cl | < 0
O=c1nc(N2CCN(CC3CCCCC3)CC2)sc2c([N+](=O)[O-])cc(C(F)(F)F)cc12 | 8.82
[N-]=[N+]=N[C@H]1C[C@H](n2ccc(=O)[nH]c2=O)O[C@@H]1CO | 11.1
Cc1onc(-c2ccccc2Cl)c1C(=O)N[C@@H]1C(=O)N2[C@@H]1SC(C)(C)[C@@H]2C(=O)O | < 0

SMILES | % inhibition of gametocyte viability [%]
O=C(c1ccccc1)N1CCN(c2ccccc2NC(=O)C(Cl)(Cl)Cl)CC1 | < 0
O=[N+]([O-])c1cn(Cc2nc(O)nc(O)c2Br)cn1 | < 0
CCc1nc2ccc(Cl)cn2c1C(=O)NCc1ccc(N2CCC(c3ccc(OC(F)(F)F)cc3)CC2)cc1 | 4.46
Cc1ccc(C)c(OCCCCCCN2C[C@H](O)[C@@H](O)[C@H](O)[C@H]2CO)c1 | 5.24
COc1cc(Cc2cc(N)nc(N)n2)cc(OC)c1OC | < 0
O=C(Cn1cnc2ccccc2c1=O)Nc1ccccc1 | 2.6
CC[C@H](NC(=O)[C@H](C)NC)C(=O)N1C[C@@H](O)C[C@H]1Cc1c(-c2[nH]c3cc(F)ccc3c2C[C@@H]2C[C@H](O)CN2C(=O)[C@H](CC)NC(=O)[C@H](C)NC)[nH]c2cc(F)ccc12 | 17
O=C(N[C@H](CCS)C(=O)N[C@H](Cc1ccccc1)C(=O)O)c1cc2ccccc2[nH]1 | < 0
CCCCCCCc1[nH]c2ccccc2c(=O)c1O | < 0
CN1CCN(Cc2ccc(-c3cnc4[nH]cc(-c5ccc6[nH]ccc6c5)c4c3)cc2)CC1 | < 0
CCc1oc2ccccc2c1C(=O)c1ccc(O)cc1 | < 0
C=CCc1cc(Cc2cnc(N)nc2N)cc(OC)c1O | < 0
CC1(C)C[C@H]1C(=O)N/C(=C\CCCCSC[C@@H](N)C(=O)O)C(=O)O | < 0
CCCCc1ccc(S(=O)(=O)Nc2cc(C)on2)cc1 | < 0
O=c1ccc2ncc(=O)n3c2n1CC3CN1CCC(NCc2cc3c(cn2)OCCC3)CC1 (stereo not drawn) | < 0
C=C[C@]1(C)C[C@@H](OC(=O)CS[C@@H]2C[C@H]3CC[C@@H](C2)N3C)[C@]2(C)[C@H](C)CC[C@]3(CCC(=O)[C@H]32)[C@@H](C)[C@@H]1O | < 0
CN(C/C=C/C#CC(C)(C)C)Cc1cccc2ccccc12 | < 0
O=C(O)CCNC(=O)c1ccccc1 | < 0
Nc1nc(NC2Cc3ccc(F)cc3C2)nc(N2CCCCC2)n1 (stereo not drawn) | < 0
